Results filed as inconclusive are left out. A number with no mark means an inactive call. The source made the active and inactive calls. Calls come from the whole dose curve; as a rule, active = well fitted inhibition curve with a large enough effect; inconclusive = small, poorly fitted or top-dose-only effect; inactive = no such curve, though single readings can be large or run the other way.
Assay: BET inhibitor-based combinations targeting novel dependencies in MECOM-rearranged (r) AML: SET-2 cell line (AID 2202231); note: nearly all actives have a fitted effect of over 35% in size
Conditions: SET-2 AML cells viability, CellTiter-Glo luminescence, 48 h; viability: stronger effect = lower value, series mostly up to about 46 µM
Text: Ecotropic viral insertion site 1 (EVI1) is located on chromosome 3q26.2 as part of the MECOM (MDS and EVI1 complex) locus. Under normal hematopoiesis, EVI1 is a regulator of hematopoietic stem cell maintenance and self-renewal and EVI1 levels decrease as the cells differentiate. In approximately 5-10% of de novo acute myeloid leukemia (AML) EVI1 is aberrantly expressed, including Chromosomal inv(3)(q21;q26.2) or t(3;3)(q21;q26.2) alterations (MECOM-r) that account for about 50% of AML with EVI1 overexpression 31. AMLs with high levels of EVI1 have a poor prognosis and an overall survival time averaging between 10-14 months. EVI1 overexpression confers resistance in leukemia cells, highlighting the need to develop new targeted therapies for EVI1 overexpressing AMLs.
Here, we performed an unbiased chemical drug screening by evaluating the single agent activity of a collection of 2,480 oncology-focused, approved and investigational drugs (NCATS Mechanism Interrogation Plates, MIPE v5.0) against a panel of seven AML cell lines. These included four MECOM-r cell-lines (AML-191, AML-194, UCSD-AML1 and HNT-34) and three non-MECOM-r AMLs (MV4-11, OCI-AML3 and SET-2). Exploiting the mechanistic redundancy built in the library, we identified target-level sensitivities in MECOM-r AML cells and relative activity as compared to other AML subtypes.
A collection of 2480 mechanistically annotated dugs (MIPE v5.0) was used to screen four 3q26.2 rearranged AML cell lines and three non-3q26.2 rearranged AML cell lines. This library purposely exploits redundancy by including multiple inhibitors of key onco-targets, while simultaneously encompassing mechanistic diversity, targeting more than 800 distinct mechanisms of action. Briefly, cells were seeded in 5 uL of growth media using a Multidrop Combi dispenser into 1536 well white polystyrene tissue culture treated plates (Corning) at a density of 500cells/well. For each cell-line, for each of the 2480 drugs in MIPE v5.0 library, an 11-point dose curve was generated via a 1536 pin-tool. Plates were incubated for 48 hr at standard incubator conditions, covered by a stainless steel gasketed lid to prevent evaporation. Cell viability was determined by luminescence based, Cell Titer Glo assay (Promega). In detail, 3 uL of Cell Titer Glo were added to each well and plates were incubated at room temperature for 15 min with a stainless-steel lid in place. Luminescence readings were taken using a Viewlux (PerkinElmer) with a 2 s exposure time per plate. Compound dose-response curves were normalized to DMSO and empty well controls on each plate. Quantitative drug activity data from dose-response curves was determined utilizing area Under the Curve (AUC) and Z-transformed AUC (Z-AUC, a mean-centering transformation applied to each individual cell-line screened).
With `C[C@@]12OC(=O)[C@]1([C@@H](O)[C@@H]1C=CCCC1)NC(=O)[C@@H]2CCCl` the Potency was 26.3 nM (active). Molecule `O=S(=O)(F)Cc1ccccc1` has a viability of 112%. In the case of `CC[C@H]1/C=C\C=C/C[C@@H](C)[C@H](O)[C@@](C)(O)C(=O)[C@@H](C)[C@H](O)[C@@H](C)C(=O)[C@@H](C)[C@H](O)[C@@H](C)/C=C\C(=O)O[C@@H]2[C@H](C)[C@H](CC1)O[C@]1(CC[C@H](C)[C@H](C[C@@H](C)O)O1)[C@H]2C`, the Potency is reported as 4170 nM (active). For `CN1C(=O)COc2c(C(=O)NC3CN4CCC3CC4)cc(Cl)cc21` (stereo not given), the viability was 95.7%. For `C/C(=C\c1csc(C)n1)[C@@H]1C[C@@H]2O[C@@H]2CCC[C@H](C)[C@H](O)[C@@H](C)C(=O)C(C)(C)[C@@H](O)CC(=O)O1`, the Potency was 33.2 nM (active). In the case of `Cn1c(CCCC(=O)O)nc2cc(N(CCCl)CCCl)ccc21`, the viability is reported as 78.5%. For `CN(C)c1cc2c(cc1Sc1nc3c(N)nccc3n1CCNCC(C)(C)C)OCO2`, the Potency was 1320 nM (active). Molecule `COc1ccc(C(=O)N2CCCC2=O)cc1` has a viability of 119%. Work on `C[C@]12CCC(=O)C(O)=C1CC[C@@H]1[C@@H]2CC[C@]2(C)C(=O)CC[C@@H]12` yielded a viability of 97.8%. In the case of `C[C@@H]1CC[C@@]2(OC1)O[C@H]1C[C@H]3[C@@H]4CC=C5C[C@@H](O[C@@H]6O[C@H](CO)[C@@H](O[C@@H]7O[C@@H](C)[C@H](O)[C@@H](O)[C@H]7O)[C@H](O)[C@H]6O[C@@H]6O[C@@H](C)[C@H](O)[C@@H](O)[C@H]6O)CC[C@]5(C)[C@H]4CC[C@]3(C)[C@H]1[C@@H]2C`, the Potency is reported as 8330 nM (active). For `Cn1cc(C2=C(c3cn(C4CCN(Cc5ccccn5)CC4)c4ccccc34)C(=O)NC2=O)c2ccccc21`, the viability was 103%. For `CN(C)NC(=O)CCC(=O)O`, the viability was 87.9%. With `C[C@]12CC[C@H]3[C@@H](CCC4=CC(=O)CC[C@@]43C)[C@H]1CC[C@H]2OC(=O)CCC1CCCC1` the viability was 96.4%. For `C[C@H]1CCC/C=C/C2C[C@H](O)C[C@H]2[C@H](O)/C=C/C(=O)O1` (stereo not given in full), the Potency was 332 nM (active). Molecule `Cc1c(N)nc([C@H](CC(N)=O)NC[C@@H](N)C(N)=O)nc1C(=O)N[C@H](C(=O)N[C@@H](C)[C@H](O)[C@@H](C)C(=O)N[C@@H](C(=O)NCCc1nc(-c2nc(C(=O)NCCC[S+](C)C)cs2)cs1)[C@@H](C)O)C(O[C@H]1O[C@H](CO)[C@H](O)[C@@H](O)[C@H]1O[C@H]1O[C@H](CO)[C@@H](O)[C@H](OC(N)=O)[C@@H]1O)c1cnc[nH]1` (stereo not given in full) has a viability of 100%. With `CN(C)[C@@H]1C(=O)C(C(N)=O)=C(O)[C@@]2(O)C(=O)C3=C(O)c4c(O)cccc4[C@@](C)(O)[C@H]3[C@H](O)[C@@H]12` the viability was 103%. In the case of `COC(=O)[C@@]12OC[C@]34[C@H]([C@@H](O)[C@@H]1O)[C@@]1(C)CC(=O)C(O)=C(C)[C@@H]1C[C@H]3OC(=O)[C@H](OC(=O)/C=C(\C)C(C)C)[C@@H]24`, the Potency is reported as 26.3 nM (active). With `N[C@@H](Cc1ccc(N(CCCl)CCCl)cc1)C(=O)O` the Potency was 4680 nM (active). For `Cc1sc2c(c1C)C(c1ccc(Cl)cc1)=N[C@@H](CC(=O)OC(C)(C)C)c1nnc(C)n1-2`, the Potency was 590 nM (active). Molecule `C[C@@H](C1CC[C@@]2(O)C3=CC(=O)[C@@H]4C[C@@H](O)[C@@H](O)C[C@]4(C)[C@H]3CC[C@]12C)[C@H](O)CCC(C)(C)O` (stereo not given in full) has a viability of 104%. For `C/C(O)=C(\C#N)C(=O)Nc1cc(Br)ccc1Br`, the viability was 90%. In the case of `CCNC(=O)C[C@@H]1N=C(c2ccc(Cl)cc2)c2cc(OC)ccc2-n2c(C)nnc21`, the Potency is reported as 2630 nM (active). Molecule `CCOP(=O)(OCC)C(C)NC(=O)N(CCCl)N=O` (stereo not given) has a viability of 106%. In the case of `CCOC(=O)Nc1ccc(NCc2ccc(F)cc2)cc1N`, the viability is reported as 102%. In the case of `CO[C@H]1CCC(O[C@H]2C[C@H]([C@]3(C)CC[C@]4(C[C@H](O)[C@@H](C)[C@@H]([C@@H](C)/C=C(\C)C(=O)[C@H](C)C[C@H](C)C(=O)O)O4)O3)O[C@]3(O[C@@H]([C@H]4O[C@@](O)(CO)[C@H](C)C[C@@H]4C)C[C@@H]3C)[C@@H]2C)O[C@@H]1C` (stereo not given in full), the Potency is reported as 1480 nM (active). `C[C@]12CC[C@H]3[C@@H](CC[C@@]45O[C@@H]4C(O)=C(C#N)C[C@]35C)[C@@H]1CC[C@@H]2O` showed a viability of 112%. For `CNC(=O)c1ccc(N2C(=S)N(c3ccc(C#N)c(C(F)(F)F)c3)C(=O)C23CCC3)cc1F`, the viability was 101%. `COc1cc(C)[nH]c(=O)c1CNC(=O)c1c(C)n([C@H](C)C2CCN(CC(F)(F)F)CC2)c2ccccc12` gave a viability of 101%. For `C/C(=C\c1csc(C)n1)[C@@H]1C[C@@H]2O[C@]2(C)CCC[C@H](C)[C@H](O)[C@@H](C)C(=O)C(C)(C)[C@@H](O)CC(=O)O1`, the Potency was 18.6 nM (active). Work on `CC(=O)Nc1ccc(OC[C@](C)(O)C(=O)Nc2ccc([N+](=O)[O-])c(C(F)(F)F)c2)cc1` yielded a viability of 114%. `COC[C@@H](NC(C)=O)C(=O)NCc1ccccc1` showed a viability of 112%. `O=C(O)CNC(=O)c1c(O)c2ccccc2n(Cc2ccccc2)c1=O` gave a viability of 107%. With `C[C@]12CC[C@H](O)CC1=CC[C@@H]1[C@@H]2CC[C@]2(C)C(=O)CC[C@@H]12` the viability was 109%. `O=C(NCC1CCOCC1)c1cnc(Nc2ccc(Cl)cc2Cl)nc1C(F)(F)F` showed a viability of 97.9%. With `COc1cccc2c1C(=O)c1c(O)c3c(c(O)c1C2=O)C[C@@](O)(C(=O)CO)CC3OC1CC(N2CCOC(OC)C2)C(O)C(C)O1` (stereo not given in full) the Potency was 3.3 nM (active). With `N=c1c2c(-c3ccccc3)c(-c3ccccc3)n(Cc3ccccc3)c2ncn1C1CCC(O)CC1` (stereo not given) the Potency was 1320 nM (active). In the case of `N[C@@H]1C[C@H]1c1ccccc1`, the viability is reported as 95.9%. `CCCN1CCO[C@@H]2c3cc(O)ccc3OC[C@H]21` showed a viability of 92%. With `C[C@H]1[C@H](O)[C@@H](C)/C=C/C=C/CC/C=C/C=C/C=C/C=C/[C@H](O[C@@H]2O[C@H](C)[C@@H](O)[C@H](N)[C@@H]2O)C[C@@H]2O[C@](O)(C[C@@H](O)[C@H](O)CC[C@@H](O)C[C@@H](O)C[C@@H](O)CC(=O)O[C@H]1C)C[C@H](O)[C@H]2C(=O)O` the viability was 99%. `CN1C(=O)[C@@H](NC(=O)[C@H](CCC(F)(F)F)[C@H](CCC(F)(F)F)C(N)=O)N=C(c2ccccc2)c2ccccc21` gave a viability of 114%.

From PubChem BioAssay (NCATS)
Potency is the fitted concentration of half-maximal effect.
